Compound activity from PubChem.
A1 inh = inhibitors of the anti-apoptotic protein A1, read as caspase activation; MEF A1-2A-BIM cells, Caspase-Glo 3/7 luminescence, 3 h; percent of clofoctol response, vehicle zero; caspase activation, % (concentration not given with the values); 330,000 compounds, 0.066% hits; AID 2462;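 active = over half of replicate activation scores above 10%, or exactly half above 10 with the replicate mean above 10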
dFosB act = mouse delta FosB homodimer activation; purified delta FosB, TAMRA-CDK5 oligo fluorescence polarization; percent of positive-control signal above neutral wells; activation, % at 25 µM; 340,000 compounds, 0.99% hits; AID 493131;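 active = mean activation above about 17%, with every replicate also reaching it, limit read from the data, passing the limit was not always enough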
Target sequence (P13346 whole entry, looked up): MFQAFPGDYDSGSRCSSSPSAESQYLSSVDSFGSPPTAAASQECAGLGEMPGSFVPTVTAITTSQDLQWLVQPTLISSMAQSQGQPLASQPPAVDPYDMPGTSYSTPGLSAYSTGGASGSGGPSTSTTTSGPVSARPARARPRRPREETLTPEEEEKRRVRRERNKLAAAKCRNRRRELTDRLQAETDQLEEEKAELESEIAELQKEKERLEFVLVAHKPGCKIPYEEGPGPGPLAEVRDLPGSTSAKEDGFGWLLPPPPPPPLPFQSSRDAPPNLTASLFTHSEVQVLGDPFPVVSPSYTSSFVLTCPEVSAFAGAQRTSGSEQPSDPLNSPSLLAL
Vif inh = inhibitors of HIV Vif; HEK293T cells, Vif self-association by quenched fluorescence, imaging, 24 h; inhibition, % at 7.49 µM; 340,000 compounds, 0.35% hits; AID 602346; in the data active = inhibition above about 50%, passing the limit was not always enough
INS-1E GSIS act = GLuc luminescence reporter in INS-1E cells, primary screen for activators of glucose-dependent secretion of insulin; AID 743287; 370,000 compounds, 0.61% hits; activation, % at 16.6 µM; INS-1E GLuc reporter insulin secretion, 2-3 h;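 active = lowest replicate activation of at least 40%, so every replicate reaches that level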;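 also: 0% = median of neutral control wells and 100% = median of IBMX positive control wells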
Neddylation inh = blocks human cullin neddylation; P61081+Q13564; TR-FRET cullin neddylation, biochemical; inhibition, % at 25 µM; 360,000 compounds, 0.58% hits; in the data active = inhibition above about 36%
* marks the source's active call; other numbers are inactive results; ? = inconclusive; . = not tested or not shown; ! = repeats disagree. A selection: hits, their analogues and other compounds. The true share with any hit is near 1.9%.

SMILES | A1 inh | dFosB act | Vif inh | INS-1E GSIS act | Neddylation inh
CC(C)NC(=O)N(C)C[C@H]1OCCCC[C@H](C)Oc2ccc(NC(=O)Nc3cccc4ccccc34)cc2C(=O)N([C@@H](C)CO)C[C@H]1C | . | . | . | 21 | .
CC(=O)Nc1ccc(C=NNC(=O)CCCC(=O)NN=Cc2ccc(NC(C)=O)cc2)cc1 | . | 3 | 3 | 41* | -3
O=[N+]([O-])c1cccc(-c2nc(-c3ccccc3)c(-c3cccs3)[nH]2)c1 | 0 | 9 | -9 | 48* | -40
COc1ccc(NC(=O)N[C@H]2CC[C@H](CC(=O)NCc3ccccn3)O[C@H]2CO)cc1 | . | . | . | 2 | .
Cc1noc(C)c1NC(=O)Nc1ccc2c(c1)C(=O)N([C@H](C)CO)C[C@@H](C)[C@@H](CN(C)Cc1ccc(C(F)(F)F)cc1)OCCCC[C@@H](C)O2 | . | . | . | -15 | .
O=C(NCCc1ccc(Cl)cc1)c1cc(-c2ccccn2)nc2ccccc12 | 1 | 0 | -3 | 18 | -4
CNC[C@@H]1Oc2ncc(Br)cc2C(=O)N([C@H](C)CO)C[C@@H]1C | . | . | . | 21 | .
Nc1ccc(S(=O)(=O)Nc2nccc(/C=C/c3cccc([N+](=O)[O-])c3)n2)cc1 | . | . | 36 | 70* | -3
CCCN(C)C[C@H]1OCCCC[C@@H](C)Oc2ccc(NC(=O)Cc3ccccc3)cc2C(=O)N([C@@H](C)CO)C[C@H]1C | . | . | . | -18 | .
CCCN1CCc2c(sc(NC(=O)c3ccc(S(=O)(=O)N(C)c4ccccc4)cc3)c2C(=O)NC)C1 | 0 | ? | 4 | -21 | 24
C[C@H](CO)N1C[C@H](C)[C@@H](CN(C)S(C)(=O)=O)OCCCC[C@H](C)Oc2ccc(NC(=O)CCC(F)(F)F)cc2C1=O | . | . | . | 12 | .
O=C(Cc1ccccc1)N[C@H]1CC[C@H](CC(=O)N2CCCCC2)O[C@H]1CO | . | . | . | -11 | .
CC(=O)N(C)C[C@H]1Oc2ncc(-c3ccc(C#N)cc3)cc2C(=O)N([C@@H](C)CO)C[C@@H]1C | . | . | . | 12 | .
CCOC(=O)C1CCCN(C(=O)c2cc(S(=O)(=O)N(C)C)ccc2N2CCCC2)C1 (stereo unspecified) | 1 | 4 | 56* | -2 | 10
O=C(COC(=O)c1cc(Br)ccc1O)NNC(=O)c1ccc([N+](=O)[O-])cc1 | -1 | -8 | 38 | 12 | -14
C/C=C/c1cnc2c(c1)C(=O)N([C@H](C)CO)C[C@H](C)[C@@H](CN(C)C(=O)C1CCOCC1)O2 | . | . | . | 2 | .
Nc1ncccc1OCc1cccc(C(F)(F)F)c1 | 0 | -1 | -7 | -3 | -2
O=C1c2cccc3cccc(c23)C(=O)N1CCO | . | . | 8 | 32 | 8
Cc1cccc2c1-c1sc(C(=O)Nc3ccccc3N3CCN(C)CC3)cc1CO2 | 0 | 26* | 0 | 3 | .
COCCn1c(-c2ccsc2)nc2c1c(=O)[nH]c(=O)n2CC(C)C | 1 | -1 | 5 | . | 9
COC(=O)COc1ccc(C)cc1-n1nc2ccccc2n1 | 0 | 1 | -3 | 48* | 14
COc1ccc(OC)c(S(=O)(=O)NC(C)c2ccc(-n3ccnc3)cc2)c1 (stereo unspecified) | 13* | 2 | 14 | 12 | 1
CCC(/C=C1\Sc2ccc(OC)cc2N1CC)=C\c1sc2ccc(OC)cc2[n+]1CCCS(=O)(=O)[O-] | -1 | 134* | 0 | 0 | -1
CO[C@@H]1CN(C)C(=O)c2cc(NC(=O)C3CC3)ccc2OC[C@H](C)N(C(=O)c2ccccn2)C[C@H]1C | . | . | . | 7 | .
CO[C@@H]1CN(C)C(=O)c2cc(NC(=O)c3ccccc3)ccc2OC[C@H](C)N(CC2CC2)C[C@@H]1C | . | . | . | 5 | .
SMILES | A1 inh | dFosB act | Vif inh | INS-1E GSIS act | Neddylation inh
Cc1ccc(CS(=O)Cc2ccc(C(=O)NCc3ccccc3)o2)cc1 (stereo unspecified) | 0 | -1 | 18 | 43* | 3
COc1ccc(NC(=O)c2ccc(-c3ccc(-c4noc(C)n4)cc3C)cc2)cc1N1CCN(C)CC1 | 0 | 21* | 30 | . | 1
OC(c1ccccc1)(c1ccccc1)C1CCN(CCCOc2ccc(C(F)(F)F)cc2)CC1 | . | . | . | 654* | .
Cc1noc(C)c1NC(=O)N(C)C[C@@H]1Oc2ccc(NC(=O)CCCCCC(=O)Nc3ccccc3N)cc2CC(=O)N([C@H](C)CO)C[C@H]1C | . | . | . | -1 | .
COc1ccc(NC(=O)CSc2nnc3ccc(-c4cccnc4)nn23)c(OC)c1 | 0 | -3 | -2 | 70* | -1
CC1CCN(Cc2c(C(=O)N/N=C/c3cc(Cl)ccc3O)nnn2-c2nonc2N)CC1 | 1 | 162* | 20 | 9 | -25
CCOc1ccc(NC(=O)NCCCn2c(C)nc3cc(C)c(C)cc32)cc1 | 1 | 6 | -8 | . | 10
C[C@@H]1CCCCO[C@H](CN(C)Cc2ccc3c(c2)OCO3)[C@H](C)CN([C@@H](C)CO)C(=O)c2cc(NS(=O)(=O)c3ccc(Cl)cc3)ccc2O1 | . | . | . | -2 | .
CC(NC(=O)C(CC(=O)OC(C)(C)C)NC(=O)OC(C)(C)C)C(N)=O (stereo unspecified) | 0 | 0 | 55* | . | -3
CN(C)CCN(C(=O)CCS(=O)(=O)c1ccccc1)c1nc2c(F)cccc2s1 | 0 | -5 | 1 | 14 | 3
CC(=O)N(C)c1cccc(-c2ccc3nnc(C)n3n2)c1 | 0 | 6 | 5 | 34 | 53*
COc1ccccc1NC(=O)Nc1ccc2c(c1)C(=O)N(C)C[C@@H](OC)[C@@H](C)CN[C@@H](C)CO2 | . | . | . | 10 | .
COc1cccc(-c2cc(C(F)(F)F)nc(-n3cncn3)n2)c1 | 1 | -20 | 2 | 65* | 23
Cc1nn(Cc2ccc(Cl)c(Cl)c2)c(C)c1NC(=O)c1sc2ccccc2c1Cl | 0 | -7 | 23 | . | -120
Cc1nnc(Sc2cc(NCCCO)c([N+](=O)[O-])c3nonc23)s1 | . | -1 | 2 | 75* | -5
O=C1c2ccccc2[C@@H]2C[C@@H](O)[C@H](Nc3cccc4ccccc34)CCN12 | . | -9 | 83* | -14 | -8
CCC(=O)C(C#N)(c1ccc(OC)c(OC)c1)C(C)C (stereo unspecified) | 0 | 5 | ? | 82* | -12
CC(C)NC(=O)Nc1ccc2c(c1)C(=O)N([C@@H](C)CO)C[C@@H](C)[C@@H](CN(C)C(=O)Nc1ccccc1)OCCCC[C@@H](C)O2 | . | . | . | 9 | .
OC(CNCC(c1ccc(Cl)cc1Cl)c1c[nH]c2ccccc12)c1ccccc1 (stereo unspecified) | 2 | 83* | -3 | -26 | 10
Cc1ccc(C(=O)NCc2ccc3c(c2)OCO3)o1 | 0 | -7 | -1 | 1 | 2
CCS(=O)(=O)Nc1ccc(-c2cc(-c3ccccc3)c3cc(C)ccc3n2)cc1 | 1 | -8 | 9 | 110* | .
COc1ccc(NC(=O)N(C)C[C@H]2OCCCC[C@H](C)Oc3ccc(NC(=O)C4CCCCC4)cc3C(=O)N([C@H](C)CO)C[C@H]2C)cc1 | . | . | . | 1 | .
COc1c(C=O)c2c(c(OC)c1OC)-c1ccc(OC)c(=O)cc1C(NC(C)=O)CC2 (stereo unspecified) | . | -3 | 90* | -7 | -14
O=C(NC(=S)Nc1ccc2oc(=O)ccc2c1)c1cccc(F)c1 | 1 | 1 | ? | -20 | -5
COc1ccc(COc2cc(-c3cccc(OC)c3)nc3ccc(NC(=O)c4ccc(OC)cc4)cc23)cc1 | 0 | ? | 2 | -8 | 26
CC1=CSC2=NC(=O)/C(=C\c3cccn3-c3ccc([N+](=O)[O-])cc3)C(=N)N12 | 0 | 0 | 0 | 237* | -16
CCOC(=O)CN1C(=O)[C@]2(OCCC=C[C@H]2C)c2ccccc21 | . | . | . | 351* | .
C[C@@H]1CN([C@@H](C)CO)C(=O)c2cc(NC(=O)CCC(F)(F)F)ccc2O[C@@H](C)CCCCO[C@H]1CN(C)Cc1ccncc1 | . | . | . | -6 | .
